Compound activity as filed in PubChem BioAssay.
Shown is part of a subset that was picked to be rich in hits.
NPSR antag – antagonists of human neuropeptide S receptor cAMP signaling; Q6W5P4; CHO-NPSR cells, cAMP TR-FRET, antagonist mode; Potency, µM (top dose mostly 38.3 µM), without a hit: top-dose activity change, negative = inhibition, usual class: inhibitors; actives 1% (n = 220,000); AID 1461; further: nearly all actives have a fitted effect of over 50% in size
Target sequence (Q6W5P4 whole entry, looked up): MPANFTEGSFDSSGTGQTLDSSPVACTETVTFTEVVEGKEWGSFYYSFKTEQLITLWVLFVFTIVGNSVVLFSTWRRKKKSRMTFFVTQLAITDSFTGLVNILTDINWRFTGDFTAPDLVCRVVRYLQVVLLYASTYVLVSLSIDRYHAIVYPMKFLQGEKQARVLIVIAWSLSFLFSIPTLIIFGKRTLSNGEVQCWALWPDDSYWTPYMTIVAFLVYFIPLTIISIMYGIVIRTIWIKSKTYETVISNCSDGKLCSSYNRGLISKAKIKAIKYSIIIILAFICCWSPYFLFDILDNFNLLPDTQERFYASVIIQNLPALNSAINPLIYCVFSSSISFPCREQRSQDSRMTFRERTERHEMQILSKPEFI
ERK EGF inh – inhibitors of EGF-stimulated ERK signaling pathway; actives 0.41% (n = 130,000); Potency, µM (titrated, usually from 11.5 µM), inactives show top-dose activity change, negative = inhibition, most hits filed as inhibitors; HEK293-V1b, EGF-stimulated phospho-ERK AlphaScreen;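 further: plate controls were stimulated vehicle wells for no effect and unstimulated vehicle basal for full effect; nearly all actives have a fitted effect of over 55% in size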
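Homogeneous cell-based phospho-ERK assay: HEK293/V1b cells in 1% FBS, compound 30 min then EGF 5 min, AlphaScreen luminescence. Activity normalized between DMSO and 25 nM EGF controls; AC50 from Hill modelling.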
* marks the source's active call; other numbers are inactive results; ? = inconclusive; / = no result given; ! = repeats disagree; [ ] = another dose, or the depositor's remark. The call rests on the fitted dose curve; in most records, active means well fitted curve in the direction sought with a large enough effect; inconclusive means small, poorly fitted or top-dose-only effect, or another doubt; inactive means no such curve, though single readings can be large; an effect the other way counts as inactive or inconclusive. Unless noted, on the % scale 0 is the no-effect control and ±100 the full control effect; potency means the concentration at half of the fitted maximal effect.

SMILES | NPSR antag | ERK EGF inh
CC(C)(C)n1nnnc1C(c1cccs1)N1CCN(c2ccccc2)CC1 (configuration not stated) | -11%[46.1 µM] | /
CCOC(=O)c1c(C)n(C)c2ccc(O)c(CN3CCN(C)CC3)c12 | -4%[46.1 µM] | /
COc1ccc(NS(=O)(=O)c2cc(NC(=O)C3CCCO3)ccc2N2CCCC2)cc1 (configuration not stated) | -46% | -9%
O=C(c1cccc(F)c1)N1CCC[C@@]2(CCN(Cc3ccccc3)C2)C1 | / | -8%
C(=N\N1CCN(Cc2ccccc2)CC1)/c1ccccc1 | 2% | 10%[57.5 µM]
Cc1ccc(NC2=C(NCCO)C(=O)c3ccccc3C2=O)cc1 | -21% | ?
CCCn1c(C)nc2c(NCCN3CCOCC3)nc(C)nc21 | / | -10%
COc1ccc(/C=C/C(=O)NC(=S)Nc2ccc(S(=O)(=O)Nc3ccc(OC)nn3)cc2)cc1 | -58% | -8%
C=C1C(C2(C)C=CC(=O)C(C)(C)C2CC(=O)OC)CC[C@@]2(C)C(c3ccoc3)OC(=O)C3OC132 (some centres not stated) | / | 29%
Cc1cc(C(=O)Nc2ccc(C)c(S(=O)(=O)N3CCOCC3)c2)c(C)o1 | -5% | -7%
COc1ccc(-n2c(=O)c(CCc3ccccc3)nc3cnc(N(C)C)nc32)cc1 | / | 4%
O=[N+]([O-])c1ccccc1/C=C/C=N/n1c(-c2ccccc2)n[nH]c1=S | -31% | -12%
CC(O)C(NS(=O)(=O)c1ccc(Cl)cc1)C(=O)OCC(=O)c1c[nH]c2ccccc12 (configuration not stated) | -16% | 9%
CC(=O)[C@@H]1[C@H]2[C@H](C(=O)[C@H]3OC[C@@H]2O3)[C@H]2C=Cc3ccccc3N21 | / | -1%
COc1ccc(C2c3ccc4ccccc4c3Oc3ncn(CCCO)c(=N)c32)cc1 (configuration not stated) | ? | 40µM*
CN1C(=CC=C2C=C(I)C(=O)C(I)=C2)C(C)(C)c2ccccc21 | ? | 13µM*
COc1cc(O)c(C(CCN2CCN(c3ccccc3)CC2)c2cc(OC)c(OC)c(OC)c2)c(OC)c1 (configuration not stated) | 5µM* | -1%[57.5 µM]
COC(=O)c1ccccc1NC(=O)COC(=O)c1ccccc1N=Nc1ccc(N(C)C)cc1 | 1% | 14µM*
CC(=O)c1c(C)oc2c1C(=O)c1ccccc1C2=O | 29% | 6%
O=c1c(-c2cc(O)c(O)c(O)c2)coc2cc(O)c(O)c(O)c12 | / | 18%
COc1ccc(CNc2oc(-c3ccccc3)nc2C#N)cc1 | -15%[46.1 µM] | /
Cc1ccccc1NC1=CC(=O)CC(C)(C)C1 | -4%[46.1 µM] | 3%
COCCCN1C(=O)CS/C1=N\S(=O)(=O)c1ccccc1 | 45% | -3%[57.5 µM]
COc1ccccc1N1CCN(Cc2ccc(OC)c(OC)c2OC)CC1 | 5%[46.1 µM] | /
NNC(=O)c1ccc(CSc2cccc3cccnc23)cc1 | 6% | -11%
SMILES | NPSR antag | ERK EGF inh
Cc1cc(/C=N/n2cnnc2)c(C)n1-c1ccc(OCc2ccc(Cl)cc2)cc1 | 10µM* | /
CC1(C)CC(=O)C=C(NC2=CC3OC(c4ccccc4)OCC3OC2=O)C1 (configuration not stated) | 2.5µM* | -7%
COCCNc1c2c(nc3c(-c4ccccc4)c(C)nn13)CCCC2 | -20%[46.1 µM] | /
O=C(O)c1cccc(Nc2cc(Cl)c3nonc3c2[N+](=O)[O-])c1 | 5% | 0%
Cn1c(=O)c(Nc2ccc(O)cc2)c2c3c(cccc31)C(=O)c1ccccc1-2 | -24% | 28µM*
Oc1c(CN2CCN(c3ccccc3)CC2)cc(Br)c2cccnc12 | 7.9µM* | -7%[57.5 µM]
Cc1cccc(CNc2ncnc3ccc(-c4c(C)noc4C)cc23)c1 | / | 10%
CCOC(=O)c1ccc(/C=C2/C=C(c3ccccc3)N(c3ccc(Cl)c(C(=O)O)c3)C2=O)cc1 | 13µM* | 5%
c1ccc(-c2nc(-c3cccs3)c(NC3CCCCC3)o2)cc1 | / | 3%
O=C(O)c1cc(-c2ccc3c(c2)OCO3)nc2ccc(Br)cc12 | 6.3µM* | -11%[57.5 µM]
Cc1noc(C)c1C(=O)N1CCC[C@@]2(CCN(C(=O)Nc3ccccc3)C2)C1 | / | 0%
c1ccc(-c2nnc3sc(-c4csc5c4CCCC5)nn23)cc1 | 10µM* | /
Cc1ccc(C(=O)N/N=C/c2ccc(-c3cccc(Cl)c3)o2)cn1 | 27% | ?
COc1cc([C@@H]2c3cc4c(cc3C(OC3OC5COC(C)OC5C(O)C3O)C3COC(=O)[C@@H]32)OCO4)cc(OC)c1O (some centres not stated) | / | 1%
CC1CCCCN1S(=O)(=O)c1ccc(C(=O)Nc2sccc2C(N)=O)cc1 (configuration not stated) | 1.6µM* | /
O=S1(=O)c2ccccc2N=NN1Cc1ccc(Cl)c(Cl)c1 | -5%[46.1 µM] | /
CCOC(=O)CC1C(=O)NCCN1c1nc2c(C)cccn2c(=O)c1/C=C1\SC(=S)N(CC(C)C)C1=O (configuration not stated) | 10µM* | -3%[57.5 µM]
CC(C)(C)OC(=O)NCCCCC1=CC2=CC(=O)C(C)(OC(=O)CCc3ccccc3)C(=O)C2=CO1 (configuration not stated) | / | -6%
COc1ccc2nc(N=Nc3ccc(O)c4ccccc34)sc2c1 | -4% | 7.1µM*
COC1C=CC23c4cc5c(cc4CN(CC2O)C3C1)OCO5 (configuration not stated) | / | 11%
c1ccc(-c2nnc3sc(-c4ccncc4)nn23)cc1 | 2%[46.1 µM] | /
COC(=O)C1C(O)CC[C@H]2CN3CCc4c([nH]c5ccccc45)C3C[C@H]12 (some centres not stated) | / | 22%
c1ccc(-c2csc3ncnc(NCc4ccccn4)c23)cc1 | 24% | ?
CC(=O)N(c1ccccc1C)C1CCCC1 | 10% | 8%
CN1CCC2(CC1)CCN(C(=O)c1cc(C(F)(F)F)cc(C(F)(F)F)c1)CC2 | / | -7%
SMILES | NPSR antag | ERK EGF inh
CCOC(=O)/C=C/CCCC=O | / | -1%
Cc1nc(NC2CCCCC2)c2nc(-c3ccccc3)n(CC3CCN(C)CC3)c2n1 | / | -3%
C/C=C/C1=CC2=CC(=O)C(C)(OC(=O)c3c(C)cc(O)cc3O)C(=O)C2=CO1 (configuration not stated) | / | 0%
CCc1ccc(/C=C2\Oc3cc(OS(C)(=O)=O)ccc3C2=O)cc1 | -16% | 4%
O=C(/C=C/c1cccnc1)/C=C/c1cccnc1 | 48% | 10µM*
CN(C)c1ccc(C(c2ccc(N(C)C)cc2)c2ccc([N+](=O)[O-])cc2)cc1 | 53% | 14µM*
CO[C@@H]1c2cc(F)ccc2/C(=C\CCOC(=O)C/C=C/c2ccccc2)[C@H]1C | / | -17%
CCN1/C(=C2\C(=O)N(C)C(=S)N2C)C=Cc2cc(OC)ccc21 | -40% | 2%
Cc1ccc(N/C(N)=N/c2nc3c(c(=O)[nH]2)CCCC3)c(C)c1 | -13%[46.1 µM] | /
CCNc1ncc2nc(-c3cc(F)cc(F)c3)c(=O)n(Cc3cccs3)c2n1 | / | -1%
CN1/C(=C\C=N\O)C(C)(C)c2ccccc21 | 10% | 6%
COc1cc2ncnc(NCc3ccc(C)o3)c2cc1OC | 0% | 28µM*
O=C(Cc1cccs1)NCCSc1c(-c2ccc(Cl)cc2)[nH]c2ccccc12 | 10µM* | -22%
O=C(O)c1cc(-c2ccc(Cl)s2)nc2ccccc12 | 6.3µM* | 4%
OCC1O[C@@H](OC2C(O)C(CO)O[C@@]2(CO)O[C@@H]2OC(CO)C(O)C(O)C2O)C(O)C(O)C1O (some centres not stated) | / | 35%
O=C1NC(=O)c2cc(Nc3ccccc3)c(Nc3ccccc3)cc21 | 13µM* | ?
C=C(C(=O)O)[C@@H]1CC[C@@]2(C)CCC[C@](C)(O)[C@@H]2C1 | / | -9%
CC(C)C(NS(=O)(=O)c1c(Cl)cccc1Cl)C(=O)OCC(=O)c1c[nH]c2ccccc12 (configuration not stated) | -37% | 25µM*
